We go through five molecules from PubChem BioAssay (NCATS).

Records with an inconclusive call do not appear. Activity calls are given as the source filed them. Unless noted, the call rests on the fitted dose curve; in most records, active means well fitted curve in the direction sought with a large enough effect; inconclusive means small, poorly fitted or top-dose-only effect, or another doubt; inactive means no such curve, though single readings can be large; an effect the other way counts as inactive or inconclusive.

In assay [1] the target is Lysosomal acid glucosylceramidase (Homo sapiens) (UniProt P04062). Kind of assay: Glucocerebrosidase-p2 (AID 348; in the data active means potency below about 10 µM; further: potency means the concentration at half of the fitted maximal effect). Conditions: purified GBA, blue fluorogenic substrate, 40 min. Put shortly: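 Normal human glucocerebrosidase (0.2 nM) with blue fluorogenic substrate (80 uM final) in citrate/phosphate pH 5.9 with 10mM sodium taurocholate, 0.01% tween-20; 40 min RT, NaOH/glycine stop; fluorescence Ex 365/Em 440; AC50 from a titration from 0.6 nM upwards.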

Assay [2] can be described thus: AP1 Signaling Pathway (AID 357; active means well fitted curve in either direction with a large enough effect, not every such curve was filed as active; further: on the % scale 0 is the no-effect control and ±100 the full control effect). Conditions: ME-180 AP-1-bla reporter, EGF-induced, beta-lactamase ratio, 5 h; at 7.69 µM (top of the series) unless noted. Put shortly: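 ME-180 cells with beta-lactamase reporter under AP-1 response element, stimulated with EC50 EGF; compounds tested in titration series, 5 h at 37 °C. CCF4 substrate added 2.5 h at room temperature; 460/530 nm emission ratio gave %activity and AC50.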

Assay [3] has as its target Cytochrome P450 1A2 (Homo sapiens) (UniProt P05177). Nature of the assay: p450-cyp1a2 (AID 410; calls by dose curve; further: potency means the concentration at half of the fitted maximal effect). Conditions: recombinant CYP1A2, luciferin-ME demethylation, luminescence; series mostly up to 57 µM. In short, it runs like this:
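20nM CYP1A2, 100uM Luciferin-ME (=Km), 100mM KPO4; cpd 10 min RT; +NADPH regen, 60 min RT; stop/detect 20 min; luminescence. Normalized to furafylline 57 uM = full inhibition.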

The nature of assay [4]: NFAT Signaling Pathway (AID 444; active means well fitted curve in either direction with a large enough effect, not every such curve was filed as active;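 further: carbachol stimulus at about its EC50 of 1 µM final; on the % scale 0 is the no-effect control and ±100 the full control effect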). Conditions: Jurkat NFAT-bla M1, carbachol, beta-lactamase ratio, 5 h; at 7.69 µM (top of the series) unless noted. Put shortly: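 Jurkat cells carrying an NFAT-driven β-lactamase reporter and co-transfected muscarinic M1 receptor were treated with compound plus carbachol (1 uM final, an EC50 level) for 5 h at 37 °C. CCF4 loading followed for 1 h at RT; 460/530 nm ratio gave %activity.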

Assay [5] can be described thus: Stat Signaling Pathway (AID 446; active means well fitted curve in either direction with a large enough effect, not every such curve was filed as active;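 further: ME-180 cervical cancer cells given 40 pM IL-6 alongside compound; SIE-controlled beta-lactamase reporter measured as 460/530 nm FRET emission ratio; on the % scale 0 is the no-effect control and ±100 the full control effect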). As to conditions: ME-180 SIE beta-lactamase reporter, IL-6 stimulated, 5 h; at 7.69 µM (top of the series) unless noted. In short, it runs like this:
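Overnight-plated ME-180 cells bearing a STAT Inducible Element beta-lactamase reporter; 5 h co-exposure to compound and 40 pM IL-6; values normalized to 300 pM IL-6 and 125 nM JAK inhibitor controls.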

Assay [6] has as its target Glucocorticoid receptor (Homo sapiens) (UniProt P04150). Nature of the assay: GR-GFP Redistribution (AID 450;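 active means compounds whose dose series gives a full or clear partial fitted curve of increased nuclear translocation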; further: potency means the concentration at half of the fitted maximal effect). As to conditions: U2OS GR-GFP nuclear translocation, laser cytometry, 2 h.
Assay [7] has the same target. Nature of the assay: GR-EFC Redistribution (AID 451; calls by dose curve; further: potency means the concentration at half of the fitted maximal effect). As to conditions: CHO-K1 GR-EFC translocation, beta-gal luminescence, 2 h. In short, it runs like this: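 CHO-K1 cells stably expressing nuclear-localized β-gal enzyme acceptor and GR fused C-terminally to the enzyme donor fragment; ligand-driven nuclear translocation restores β-gal by complementation. Compounds titrated up to 46 uM final, 2 h at 37 °C; luminescence read.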

Assay [8] deals with Mitogen-activated protein kinase 10 (Mus musculus) (UniProt Q61831). Kind of assay: JNK3 AlphaScreen Assay (AID 530; active means well fitted curve in either direction with a large enough effect, not every such curve was filed as active;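 further: kinase came from lysate of stimulated human HepG2 cells; on the % scale 0 is the no-effect control and ±100 the full control effect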). Conditions: JNK3 lysate, c-Jun phosphorylation; series mostly up to 57.1 µM. In short, it runs like this: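 Biotinylated GST-cJun(1-79) served as substrate for JNK3 in HepG2 lysates stimulated with IL-1beta and TNF-alpha. ATP was 10 uM final, pH 7.6. Ser73 phosphorylation was quantified by AlphaScreen (680 nm excitation).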
For orientation: Alpha assays give light when donor and acceptor beads are brought close together.

The target of assay [9] is Cytochrome P450 3A4 (Homo sapiens) (UniProt P08684). Nature of the assay: qHTS Assay for Inhibitors and Substrates of Cytochrome P450 3A4 (AID 884). Further: potency means the concentration at half of the fitted maximal effect; nearly all actives have a fitted effect of over 50% in size. Conditions: recombinant CYP3A4, Luciferin-PPXE luminescence; series mostly up to 57.1 µM. Put shortly:
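Luminescent readout of luciferin produced by CYP3A4 (20 nM) dealkylation of Luciferin-PPXE, 25 uM (its KM). NADPH-driven reaction ran 60 min at RT after 10 min compound preincubation; data scaled to 57 uM ketoconazole as 100% inhibition.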

Assay [10] shares this target. Nature of the assay: qHTS Assay for Activators of Cytochrome P450 3A4 (AID 885). Further: nearly all actives have a fitted effect of over 65% in size. Conditions: recombinant CYP3A4, Luciferin-PPXE luminescence, 60 min; series mostly up to 57.1 µM. In short, it runs like this: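 Using 20nM recombinant human CYP3A4 in potassium phosphate (200mM), substrate Luciferin-PPXE at 25uM, luminescent luciferin detection followed a 60-min RT NADPH reaction; data scaled to 57 uM ketoconazole.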
Background: In qHTS, concentration-response curves come from the screen itself.

Assay [11] in a line: Counterscreen qHTS for small molecule stabilizers of the endoplasmic reticulum resident proteome: GLuc-NoTag assay (AID 1508627).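 Further: 0% = thapsigargin alone and -100% = DMSO vehicle control.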 Conditions: Gaussia luciferase NoTag secretion counterscreen, luminescence, thapsigargin 100 nM for final 4 h; series mostly up to 76.4 µM. In short, it runs like this:
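Secreted GLuc lacking the SERCaMP modification is measured in SH-SY5Y cells exposed to compound for 19 h and then to thapsigargin (100 nM, 4 h) to deplete ER calcium; hits retested at 11 concentrations, up to 76.6 uM.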
(In general: A counterscreen serves to expose hits that act by an unwanted route or on another target.)

Assay [12] in a line: Confirmatory qHTS for small molecule stabilizers of the endoplasmic reticulum resident proteome: Secreted ER Calcium Modulated Protein (SERCaMP) assay (AID 1508628). Further: nearly all actives have a fitted effect of over 40% in size. Further: potency means the concentration at half of the fitted maximal effect. Conditions: SERCaMP secreted luciferase ER calcium/proteostasis reporter; series mostly up to 76.3 µM. Put shortly: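 GLuc-SERCaMP-expressing SH-SY5Y cells, pretreated 16 h with compound, are challenged with thapsigargin to empty ER calcium stores; after 4 h, coelenterazine is added directly to the medium and luminescence is imaged.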

Assay [13] in a line: Cell Viability qHTS for small molecule stabilizers of the endoplasmic reticulum resident proteome (AID 1508629). As to conditions: cell viability counter-screen, 100 nM thapsigargin for final 4 h.
In assay [14] the target is 3',5'-cyclic-AMP phosphodiesterase 4B (Homo sapiens) (UniProt Q07343). Nature of the assay: qHTS Assay for Inhibitors of PDE-IV (AID 607; active means well fitted activation curve with a large enough effect in the main read-out, with a control signal flat, not every such curve was filed as active; further: % of control where 0% means no effect). As to conditions: HEK293 ACTOne CNG channel cells, membrane potential fluorescence; series mostly up to 22.9 µM. In short, it runs like this: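 Live HEK293 cells with a modified cyclic nucleotide-gated (CNG) channel report intracellular cAMP via membrane-potential dye fluorescence (ex 535/em 590 nm). Endogenous PDE-IV was targeted. Compounds were tested at up to 22.9 uM final; RO 20-1724 100 uM served as control.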

Assay [15] is described as follows: qHTS Assay for Lipid Storage Modulators (AID 1519; calls by dose curve). As to conditions: Drosophila S3 cells, BODIPY lipid droplet/cell ratio, laser cytometry, cells loaded with oleic acid; for activity change, negative = inhibition: at 57.5 µM (top of the series). In short, it runs like this:
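Cells seeded at 5,000 per well were treated with compounds over a concentration series and loaded with oleic acid (400 uM, as added). Lipid droplet fluorescence (488 nm excitation, 500-530 nm channel) was read by laser-scanning cytometry and normalized to 20 uM Triacsin C.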

Assay [16] concerns the target Dual specificity protein kinase CLK4 (Homo sapiens) (UniProt Q9HAZ1). Nature of the assay: qHTS Assay for Inhibitors of CDC-like Kinase 4 (ADP-Glo Assay) (AID 1771). Further: nearly all actives have a fitted effect of over 70% in size. Further: potency means the concentration at half of the fitted maximal effect. Conditions: recombinant CLK4, ADP-Glo luminescence; series mostly up to 80 µM. In short, it runs like this:
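25 nM Clk4, 100 uM RS peptide, 1 uM ATP (final); 2 mM MgCl2, 0.5 mM EGTA, 2.5 mM DTT, 0.01% Triton X-100; 1 hr RT. ADP-Glo readout: ATP depletion 45 min, conversion/luciferase 30 min, luminescence.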

For assay [17] the target is unchanged. Nature of the assay: qHTS Assay for Inhibitors of CDC-like Kinase 4 (ADP-FP Assay) (AID 1795). Further: nearly all actives have a fitted effect of over 60% in size. Further: potency means the concentration at half of the fitted maximal effect. Conditions: Transcreener ADP fluorescence polarization; series mostly up to 50 µM. Put shortly: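 Inhibition of ADP formation by 6.25 nM Clk4 is measured using 1 uM ATP and 100 uM RS repeat peptide over one hour. Produced ADP displaces a fluorescent tracer from antibody, lowering polarization.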

In assay [18] the target is Ubiquitin carboxyl-terminal hydrolase 1 (Homo sapiens) (UniProt O94782). Nature of the assay: Inhibitors of USP1/UAF1: Pilot qHTS (AID 504865).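 Further: rhodamine fluorescence freed from ubiquitin-rhodamine substrate followed over time; top concentration of the series differs between compounds; on the % scale 0 is the no-effect control and ±100 the full control effect; nearly all actives have a fitted effect of over 35% in size.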 As to conditions: purified USP1/UAF1, Ub-rhodamine cleavage fluorescence; series mostly up to 54.9 µM. Put shortly:
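Kinetic fluorescence assay: 1nM USP1/UAF1, 15 min compound preincubation, then 150nM Ub-Rho; 480/540 nm.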

The target in assay [19] is Dual specificity protein kinase CLK4 (Homo sapiens) (UniProt Q9HAZ1). Kind of assay: qHTS Assay for Inhibitors of CDC-like Kinase 4 (Kinase-Glo Assay) (AID 1770). Further: nearly all actives have a fitted effect of over 65% in size. Further: potency means the concentration at half of the fitted maximal effect. As to conditions: recombinant Clk4, Kinase-Glo ATP depletion luminescence; series mostly up to 66.7 µM. Put shortly: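 Inhibition was judged from remaining ATP, measured by Ultra-Glo luciferase bioluminescence after Clk4 (25 nM) had acted on RS peptide at 1 uM ATP for 4.5 hours, room temperature.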

Assay [20] can be described thus: qHTS Assay for Identification of Small Molecule Agonists for Hypoxia Response Element Signaling Pathway (AID 914; active means well fitted activation curve with a large enough effect in the signal ratio, with a control signal flat, not every such curve was filed as active; the % refers to the signal ratio; further: potency means the concentration at half of the fitted maximal effect). As to conditions: ME-180 (cervical carcinoma) HRE-bla reporter, beta-lactamase ratio, CoCl2, 17 h; activation: stronger effect = higher value. Put shortly: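 HRE-bla ME-180 cells, overnight plating in Opti-MEM with 0.5% dialyzed FBS; cpd titration + EC50 CoCl2, 17 h, 37 degrees Celsius; CCF4 2.5 h RT; 460/530 nm ratio; AC50.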

Setting [21] is: measured here: cell count channel max response.
Where [22] appears, read: measured here: lipid channel max response.

Chain of Cytochrome P450 1A2 (Homo sapiens) (P05177 whole entry, looked up): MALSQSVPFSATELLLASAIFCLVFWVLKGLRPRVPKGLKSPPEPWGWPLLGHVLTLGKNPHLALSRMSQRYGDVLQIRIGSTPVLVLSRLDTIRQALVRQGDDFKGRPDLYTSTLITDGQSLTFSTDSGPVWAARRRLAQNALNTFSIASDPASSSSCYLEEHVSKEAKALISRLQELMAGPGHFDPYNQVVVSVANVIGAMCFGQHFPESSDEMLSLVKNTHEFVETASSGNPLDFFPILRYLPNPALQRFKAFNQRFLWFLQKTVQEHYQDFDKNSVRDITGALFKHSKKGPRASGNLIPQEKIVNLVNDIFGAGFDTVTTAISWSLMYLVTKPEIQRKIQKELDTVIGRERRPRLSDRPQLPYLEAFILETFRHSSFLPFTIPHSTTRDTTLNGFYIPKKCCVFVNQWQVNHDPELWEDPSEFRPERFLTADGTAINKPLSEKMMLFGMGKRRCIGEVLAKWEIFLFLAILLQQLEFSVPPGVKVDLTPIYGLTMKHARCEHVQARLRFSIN
Chain of Ubiquitin carboxyl-terminal hydrolase 1 (Homo sapiens) (O94782 whole entry, looked up): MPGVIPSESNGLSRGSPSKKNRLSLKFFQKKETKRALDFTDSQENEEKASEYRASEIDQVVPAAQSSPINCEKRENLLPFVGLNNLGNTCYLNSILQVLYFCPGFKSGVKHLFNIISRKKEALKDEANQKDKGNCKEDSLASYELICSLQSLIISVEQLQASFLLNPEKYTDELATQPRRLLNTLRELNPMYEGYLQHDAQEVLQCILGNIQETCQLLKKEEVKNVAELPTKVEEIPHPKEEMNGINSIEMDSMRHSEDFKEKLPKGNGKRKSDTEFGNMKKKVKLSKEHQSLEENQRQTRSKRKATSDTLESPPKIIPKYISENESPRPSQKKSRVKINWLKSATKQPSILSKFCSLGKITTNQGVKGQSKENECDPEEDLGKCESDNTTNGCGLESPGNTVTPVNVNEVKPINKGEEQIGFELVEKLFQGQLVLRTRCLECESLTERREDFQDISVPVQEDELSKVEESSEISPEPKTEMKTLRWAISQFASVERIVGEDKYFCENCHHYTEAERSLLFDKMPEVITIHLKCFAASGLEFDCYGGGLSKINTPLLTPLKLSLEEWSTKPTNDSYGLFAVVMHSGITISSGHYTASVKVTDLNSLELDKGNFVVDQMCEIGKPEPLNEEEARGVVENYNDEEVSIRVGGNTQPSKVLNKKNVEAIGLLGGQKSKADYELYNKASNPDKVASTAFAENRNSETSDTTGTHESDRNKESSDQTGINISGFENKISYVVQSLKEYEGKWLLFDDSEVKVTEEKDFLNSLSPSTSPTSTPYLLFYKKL
Chain of Glucocorticoid receptor (Homo sapiens) (P04150 whole entry, looked up, the tested form may be a part): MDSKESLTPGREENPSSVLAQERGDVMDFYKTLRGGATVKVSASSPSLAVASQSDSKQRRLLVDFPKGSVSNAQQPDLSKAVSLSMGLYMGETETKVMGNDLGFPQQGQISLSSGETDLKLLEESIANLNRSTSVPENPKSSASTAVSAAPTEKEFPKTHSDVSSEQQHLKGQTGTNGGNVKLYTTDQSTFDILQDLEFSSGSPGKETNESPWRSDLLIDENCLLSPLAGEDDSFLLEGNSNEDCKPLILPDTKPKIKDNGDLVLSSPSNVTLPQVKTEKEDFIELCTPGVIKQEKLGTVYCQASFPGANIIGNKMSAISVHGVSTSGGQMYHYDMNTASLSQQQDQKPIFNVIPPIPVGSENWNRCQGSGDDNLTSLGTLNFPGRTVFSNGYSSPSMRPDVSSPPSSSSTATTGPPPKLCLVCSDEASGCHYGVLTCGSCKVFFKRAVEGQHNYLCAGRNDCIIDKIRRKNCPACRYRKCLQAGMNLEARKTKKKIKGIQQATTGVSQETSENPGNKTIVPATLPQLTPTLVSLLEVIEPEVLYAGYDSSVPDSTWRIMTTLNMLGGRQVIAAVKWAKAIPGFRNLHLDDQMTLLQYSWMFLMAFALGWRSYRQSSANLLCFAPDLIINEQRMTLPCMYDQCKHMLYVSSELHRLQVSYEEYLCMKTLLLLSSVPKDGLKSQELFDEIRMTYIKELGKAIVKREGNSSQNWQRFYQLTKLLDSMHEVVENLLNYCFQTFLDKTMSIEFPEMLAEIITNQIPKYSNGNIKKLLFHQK
Chain of 3',5'-cyclic-AMP phosphodiesterase 4B (Homo sapiens) (Q07343 whole entry, looked up): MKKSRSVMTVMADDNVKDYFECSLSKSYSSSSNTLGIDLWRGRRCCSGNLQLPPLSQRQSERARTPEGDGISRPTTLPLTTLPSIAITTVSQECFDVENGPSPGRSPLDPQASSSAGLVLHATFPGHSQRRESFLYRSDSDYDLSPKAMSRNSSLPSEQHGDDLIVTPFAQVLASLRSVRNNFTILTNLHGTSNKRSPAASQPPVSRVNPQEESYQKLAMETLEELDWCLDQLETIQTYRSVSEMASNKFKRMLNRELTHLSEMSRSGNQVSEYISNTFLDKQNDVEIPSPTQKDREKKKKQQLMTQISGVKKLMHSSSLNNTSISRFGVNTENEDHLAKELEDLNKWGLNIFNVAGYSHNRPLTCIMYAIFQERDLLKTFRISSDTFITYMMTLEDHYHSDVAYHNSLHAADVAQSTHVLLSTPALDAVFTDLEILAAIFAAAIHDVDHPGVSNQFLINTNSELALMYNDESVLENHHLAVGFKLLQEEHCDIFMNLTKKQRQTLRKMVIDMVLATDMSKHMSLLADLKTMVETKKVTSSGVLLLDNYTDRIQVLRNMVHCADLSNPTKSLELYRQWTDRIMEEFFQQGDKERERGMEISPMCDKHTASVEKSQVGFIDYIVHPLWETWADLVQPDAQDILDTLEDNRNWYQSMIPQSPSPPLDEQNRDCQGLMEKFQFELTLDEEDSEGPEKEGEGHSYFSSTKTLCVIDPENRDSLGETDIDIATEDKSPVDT
Chain of Lysosomal acid glucosylceramidase (Homo sapiens) (P04062 whole entry, looked up): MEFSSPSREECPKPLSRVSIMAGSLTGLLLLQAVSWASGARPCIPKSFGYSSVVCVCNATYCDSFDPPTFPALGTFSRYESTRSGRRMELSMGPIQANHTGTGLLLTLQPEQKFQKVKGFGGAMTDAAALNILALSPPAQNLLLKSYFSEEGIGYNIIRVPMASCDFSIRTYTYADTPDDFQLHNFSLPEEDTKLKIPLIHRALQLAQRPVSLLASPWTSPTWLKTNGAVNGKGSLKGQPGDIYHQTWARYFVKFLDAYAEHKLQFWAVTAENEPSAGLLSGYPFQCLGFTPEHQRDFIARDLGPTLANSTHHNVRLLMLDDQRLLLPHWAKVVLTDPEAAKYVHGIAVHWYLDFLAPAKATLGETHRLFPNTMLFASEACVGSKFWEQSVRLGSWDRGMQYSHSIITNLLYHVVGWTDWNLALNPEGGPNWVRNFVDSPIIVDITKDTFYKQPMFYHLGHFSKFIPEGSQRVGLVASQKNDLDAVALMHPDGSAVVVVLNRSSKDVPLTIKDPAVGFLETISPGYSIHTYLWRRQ
Chain of Cytochrome P450 3A4 (Homo sapiens) (P08684 whole entry, looked up): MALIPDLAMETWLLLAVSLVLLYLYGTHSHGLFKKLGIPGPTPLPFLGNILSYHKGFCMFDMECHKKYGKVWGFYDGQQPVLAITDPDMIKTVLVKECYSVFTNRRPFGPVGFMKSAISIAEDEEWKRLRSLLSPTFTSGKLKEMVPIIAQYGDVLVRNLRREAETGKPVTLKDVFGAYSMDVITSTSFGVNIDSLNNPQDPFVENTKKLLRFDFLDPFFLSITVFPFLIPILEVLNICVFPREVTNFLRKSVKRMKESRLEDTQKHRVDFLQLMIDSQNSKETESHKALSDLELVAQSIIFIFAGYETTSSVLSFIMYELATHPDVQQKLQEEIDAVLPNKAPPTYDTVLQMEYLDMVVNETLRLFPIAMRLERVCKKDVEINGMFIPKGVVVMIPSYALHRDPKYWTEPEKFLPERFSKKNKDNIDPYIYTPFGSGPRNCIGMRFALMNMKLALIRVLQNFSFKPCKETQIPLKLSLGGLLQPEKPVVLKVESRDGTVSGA
Chain of Dual specificity protein kinase CLK4 (Homo sapiens) (Q9HAZ1 whole entry, looked up): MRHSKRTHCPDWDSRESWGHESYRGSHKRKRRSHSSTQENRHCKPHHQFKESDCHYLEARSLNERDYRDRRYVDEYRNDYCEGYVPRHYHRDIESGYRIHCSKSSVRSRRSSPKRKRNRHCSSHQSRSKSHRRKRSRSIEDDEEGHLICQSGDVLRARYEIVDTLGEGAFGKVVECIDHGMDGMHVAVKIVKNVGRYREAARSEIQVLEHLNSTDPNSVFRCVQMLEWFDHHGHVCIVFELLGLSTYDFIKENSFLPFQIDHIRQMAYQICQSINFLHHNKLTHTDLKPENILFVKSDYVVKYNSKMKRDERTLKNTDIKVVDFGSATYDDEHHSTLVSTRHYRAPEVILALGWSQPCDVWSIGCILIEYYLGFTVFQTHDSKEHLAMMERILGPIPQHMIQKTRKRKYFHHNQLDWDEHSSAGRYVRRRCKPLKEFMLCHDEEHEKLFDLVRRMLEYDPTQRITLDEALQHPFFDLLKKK

Consider `CCNc1ncc2nc(CCc3ccccc3)c(=O)n(-c3ccccc3)c2n1`, for which the Potency is > 11.4 µM (inactive) in assay [1]; 1.26 µM (active) in assay [3]; > 9.22 µM (inactive) in assay [6]; > 46 µM (inactive) in assay [7]; 5.01 µM (active) in assay [9]; 35.5 µM (active) in assay [12]. Moreover, the activity change, negative = inhibition in [2] is -30.4% (inactive); in [4] it was -2.92% (inactive). Further, the activity, negative = inhibition in [5] is 16.3% (inactive). For the same molecule, the molecule was called inactive in assay [8]. Also, the Potency entry in [10] and in [11] was “inactive” each time. Besides, the max response in assay [13] is 16.3% (inactive).

Turning to `COc1cccc(Cn2c(=O)c(C)nc3cnc(N4CCN(C)CC4)nc32)c1`, the Potency in [1] is > 11.4 µM (inactive); in [6], > 9.22 µM (inactive); in [7] it was > 46 µM (inactive). Further, the activity change, negative = inhibition was -0.444% (inactive) in [2], 5.99% (inactive) in assay [4] and -3.34% (inactive) in assay [15]. Also, in assay [5], the activity, negative = inhibition is -11.6% (inactive). Also, in assay [8], the outcome was inactive. The Potency result in assay [14], in assay [16], in assay [17], in assay [18], in assay [11] and in assay [12] was “inactive” in each case. Also, the max response in [15] (setting [21]) was determined as 13.5%; in [15] (setting [22]) it was 7.13%.

Take `CN1CCN(c2nc(-c3ccc4c(c3)OCO4)nc3ccccc23)CC1`: the activity change, negative = inhibition in [2] was 21.8% (inactive); in [15], 8.71% (inactive). Besides, the activity, negative = inhibition in assay [5] was -4.65% (inactive). Moreover, the Potency in assay [6] was > 46 µM (inactive); in assay [7], > 46 µM (inactive); in [19], 17.8 µM (active); in assay [16], 15.8 µM (active); in assay [17] it was 14.1 µM (active); in [12], 20 µM (active). In addition, in [8], the result was inactive. Besides, the results for the max response in assay [15] (setting [21]) and in [15] (setting [22]) were 28% and 35.9%, respectively. Also, the Potency entry in assay [18] and in assay [11] was “inactive” throughout.

As to `COc1ccc(-c2nc3cnc(N4CCN(C)CC4)nc3n(-c3ccc(OC)cc3)c2=O)cc1`, the Potency in [1] is > 11.4 µM (inactive); in assay [3], 15.8 µM (active); in assay [6] it was > 9.22 µM (inactive); in assay [7], > 46 µM (inactive); in [20], 3.16 µM (active). The figures for the activity change, negative = inhibition in assay [2] and in assay [15] were 41.4% (inactive) and 3.89% (inactive), respectively. Further, in assay [8], the result was inactive. Further, the Potency entry in [14], in assay [19], in [16], in [17], in [18] and in assay [11] was “inactive” in each case. Moreover, the Potency entry in [12] was “inactive”. The max response turned out to be 28.9% in [15] (setting [21]) and 29.8% in assay [15] (setting [22]).

As to `Cc1nc2cnc(N3CCN(C)CC3)nc2n(Cc2cccs2)c1=O`, the Potency in assay [1] was > 11.4 µM (inactive); in assay [3], 12.6 µM (active); in [6] it was > 9.22 µM (inactive); in [7], > 46 µM (inactive); in assay [12], 39.8 µM (active). For the same molecule, the activity change, negative = inhibition in assay [2] is 6.23% (inactive); in assay [4], -2.27% (inactive); in assay [15] it was 5.56% (inactive). Also, in assay [5], the activity, negative = inhibition was -2.61% (inactive). The call in assay [8] was inactive. The Potency result in assay [14], in [10] and in assay [11] was “inactive” throughout. Also, the max response in assay [15] (setting [21]) is 14%; in assay [15] (setting [22]), 22.2%; in [13], -5.25% (inactive).
